The nature of test [1]: Caspase-3/7 induction in CHO-K1 cells by small molecules, qHTS assay (AID 1346980). Further: nearly all actives have a fitted effect of over 15% in size. Conditions: CHO-K1 caspase-3/7 induction, Caspase-Glo luminescence, 17 h; series mostly up to 92.4 µM. Summed up: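 Wild-type CHO-K1 cells exposed to compounds for 17hr at 37 C, 5% CO2. Caspase-3/7 activity then measured by Caspase-Glo 3/7 luminescence after 30min at room temperature.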
(In qHTS, concentration-response curves come from the screen itself.)

The nature of test [2]: Caspase-3/7 induction in HepG2 cells by small molecules, qHTS cell viability counter screen (AID 1346981). Further: nearly all actives have a fitted effect of over 30% in size. Conditions: CellTiter-Fluor fluorescence, 17 h; series mostly up to 92.4 µM. Summed up: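 Wild-type HepG2 cells (2,000/well) were allowed to settle for 5 hr at 37 C, 5% CO2, then dosed with compounds in DMSO by pin transfer. After 16 hr at 37 C, CellTiter-Fluor was added and fluorescence read 1 hr later.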

The target in test [3] is Nuclear receptor subfamily 1 group I member 2 (Homo sapiens) (UniProt O75469). The test can be described thus: Human pregnane X receptor (PXR) small molecule agonists, qHTS assay (AID 1346982). Further: nearly all actives have a fitted effect of over 35% in size. Further: potency means the concentration at half of the fitted maximal effect. Conditions: PXR-Luc HepG2, CYP3A4 luciferase reporter, 24 h; series mostly up to 92.4 µM. The procedure, abridged:
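PXR-Luc HepG2 cells (CYP3A4 promoter-driven luciferase) were seeded in medium with 5% charcoal-stripped FBS, left 5 hr at 37 C, then exposed to compounds in DMSO for 24 hr. Luminescence was read after ONE-Glo addition.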

For test [4], the target named is Acetylcholinesterase (Homo sapiens) (UniProt P22303). The test can be described thus: Acetylcholinesterase (AChE) small molecule antagonists: colormetric cell-based qHTS assay (AID 1347395; calls by dose curve; further: nearly all actives have a fitted effect of over 30% in size; further: potency means the concentration at half of the fitted maximal effect). Conditions: SH-SY5Y cells AChE activity, colorimetric (Ellman); series mostly up to 115 µM. Summed up:
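In this cell-based qHTS, attached SH-SY5Y cells were treated with test chemicals for 30 min, after which acetylthiocholine hydrolysis was followed by DTNB colour development over 90 min at 37 C.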

The target is the same in test [5]. Kind of test: Acetylcholinesterase (AChE) small molecule antagonists: enzyme-based qHTS assay (AID 1347397; calls by dose curve; further: nearly all actives have a fitted effect of over 55% in size; further: potency means the concentration at half of the fitted maximal effect). Conditions: Potency: AChE enzyme activity inhibition; series mostly up to 115 µM. The procedure, abridged: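 Recombinant human AChE (50 mU/mL) preincubated with compound 30 min at room temperature; acetylthiocholine plus DTNB then added, and thiocholine formation read colorimetrically after 10 min at room temperature. DMSO served as vehicle control.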

For test [6] the target is unchanged. The test can be described thus: Acetylcholinesterase (AChE) small molecule antagonists: fluorescence cell-based qHTS assay (AID 1347398; calls by dose curve; further: nearly all actives have a fitted effect of over 50% in size; further: potency means the concentration at half of the fitted maximal effect). Conditions: SH-SY5Y cells; Potency: AChE activity; series mostly up to 115 µM. The procedure, abridged:
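SH-SY5Y cells (2000/well), attached overnight, incubated with compound 30 min at 37 C. Acetylthiocholine plus Thiolite Green then added for 40 min at room temperature. Thiocholine fluorescence (Ex/Em 490/520 nm) reports cellular AChE activity.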

Test [7] has the same target. The test can be described thus: Acetylcholinesterase (AChE) small molecule antagonists: enzyme-based qHTS assay with human liver microsomes (AID 1347399; calls by dose curve; further: nearly all actives have a fitted effect of over 60% in size; further: potency means the concentration at half of the fitted maximal effect). Conditions: Potency: qHTS inhibition; series mostly up to 115 µM. The procedure, abridged:
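Recombinant human AChE (50 mU/mL in the enzyme mix) and human liver microsomes (0.25 mg/mL final) were preincubated with compound and NADPH (0.25 mg/mL final) for 30 min at 37 C. Acetylthiocholine/DTNB was then added; thiocholine was read colorimetrically after 10 min at room temperature.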

The target of test [8] is Cytochrome P450 2D6 (Homo sapiens) (UniProt P10635). The test can be described thus: Cytochrome P450 Family 2 Subfamily D Member 6 (CYP2D6) small molecule antagonists: luciferase reporter qHTS assay (AID 1671196). Further: nearly all actives have a fitted effect of over 50% in size. Further: potency means the concentration at half of the fitted maximal effect. Conditions: P450-Glo CYP2D6 enzyme assay, luciferin luminescence, 1 h; series mostly up to 115 µM. The procedure, abridged:
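CYP2D6 enzyme–substrate mix was held with compound for 10 min at room temperature, then NADPH regeneration solution was added and the reaction ran 1 h at room temperature. Luciferin product was detected by luminescence after 20 min with detection reagent.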
A general note: In a reporter assay the amount or activity of a reporter protein is the signal.

Test [9] addresses Cytochrome P450 2C19 (Homo sapiens) (UniProt P33261). Kind of test: Cytochrome P450 Family 2 Subfamily C Member 19 (CYP2C19) small molecule antagonists: luciferase reporter qHTS assay (AID 1671197). Further: nearly all actives have a fitted effect of over 65% in size. Further: potency means the concentration at half of the fitted maximal effect. Conditions: P450-Glo CYP2C19 enzyme, luciferin luminescence, 1 h; series mostly up to 115 µM. The procedure, abridged:
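P450-Glo CYP2C19 screening system; proluciferin substrate; DMSO compound stocks; 10 min RT preincubation; NADPH regeneration, 1 h at 37C; luciferin detection reagent, 20 min RT; luminescence as RLU.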

The target of test [10] is Cytochrome P450 2C9 (Homo sapiens) (UniProt P11712). Kind of test: Cytochrome P450 Family 2 Subfamily C Member 9 (CYP2C9) small molecule antagonists: luciferase reporter qHTS assay (AID 1671198). Further: nearly all actives have a fitted effect of over 50% in size. Further: potency means the concentration at half of the fitted maximal effect. Conditions: P450-Glo CYP2C9 enzyme assay, luciferin luminescence; series mostly up to 115 µM. The procedure, abridged:
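P450-Glo proluciferin substrate with CYP2C9 enzyme; 10 min RT preincubation, then NADPH regeneration 1 h at 37C; luciferin detection reagent 20 min RT, luminescence in relative luminescence units.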

The target in test [11] is Cytochrome P450 1A2 (Homo sapiens) (UniProt P05177). The test can be described thus: Cytochrome P450 Family 1 Subfamily A Member 2 (CYP1A2) small molecule antagonists: luciferase reporter qHTS assay (AID 1671199). Further: nearly all actives have a fitted effect of over 50% in size. Further: potency means the concentration at half of the fitted maximal effect. Conditions: P450-Glo CYP1A2 enzyme, luciferin luminescence, 1 h; series mostly up to 115 µM. Summed up: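 Human CYP1A2 activity measured with a P450-Glo proluciferin substrate; compounds in DMSO preincubated 10 min at room temperature with enzyme-substrate mix, then NADPH regeneration system added for 1 h. Luciferin detection reagent, 20 min, luminescence read.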

The target of test [12] is Voltage-gated inwardly rectifying potassium channel KCNH2 (Homo sapiens) (UniProt Q12809). The test can be described thus: Human Ether-a-go-go-Related Gene (hERG) channel small molecule antagonists: fluorescence cell-based qHTS assay (AID 1671200). Conditions: hERG-U2OS cells, FluxOR thallium flux fluorescence; series mostly up to 76.8 µM. Summed up:
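Cell line hERG-U2OS; dye FluxOR II, 1 h RT dark; Tl+ stimulus; ex 480/em 540 nm, read each second for 2 min.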

For test [13], the target named is Cytochrome P450 3A4 (Homo sapiens) (UniProt P08684). The test can be described thus: Cytochrome P450 Family 3 Subfamily A Member 4 (CYP3A4) small molecule antagonists: luciferase reporter qHTS assay (AID 1671201). Further: nearly all actives have a fitted effect of over 50% in size. Further: potency means the concentration at half of the fitted maximal effect. Conditions: P450-Glo CYP3A4 enzyme, luciferin luminescence, 1 h; series mostly up to 115 µM. Summed up: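 Room-temperature assay throughout: 10 min compound–enzyme/substrate preincubation, 1 h reaction after NADPH regeneration solution, 20 min detection. Luciferin formed from proluciferin substrate is quantified by luminescence.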

Where “and” joins values, the source holds several entries; their conditions need not be identical. Equal values may be shown once. Results filed as inconclusive are left out. Some compounds were tested as several samples or in several runs, with calls that do not always agree. Calls of active or inactive are those of the source. Unless noted, the call rests on the fitted dose curve; in most records, active means well fitted curve in the direction sought with a large enough effect in the repeat runs; inconclusive means weak or mixed curves; inactive means no such curve, though single readings can be large; an effect the other way counts as inactive or inconclusive.

Chain of Cytochrome P450 2D6 (Homo sapiens) (P10635 whole entry, looked up): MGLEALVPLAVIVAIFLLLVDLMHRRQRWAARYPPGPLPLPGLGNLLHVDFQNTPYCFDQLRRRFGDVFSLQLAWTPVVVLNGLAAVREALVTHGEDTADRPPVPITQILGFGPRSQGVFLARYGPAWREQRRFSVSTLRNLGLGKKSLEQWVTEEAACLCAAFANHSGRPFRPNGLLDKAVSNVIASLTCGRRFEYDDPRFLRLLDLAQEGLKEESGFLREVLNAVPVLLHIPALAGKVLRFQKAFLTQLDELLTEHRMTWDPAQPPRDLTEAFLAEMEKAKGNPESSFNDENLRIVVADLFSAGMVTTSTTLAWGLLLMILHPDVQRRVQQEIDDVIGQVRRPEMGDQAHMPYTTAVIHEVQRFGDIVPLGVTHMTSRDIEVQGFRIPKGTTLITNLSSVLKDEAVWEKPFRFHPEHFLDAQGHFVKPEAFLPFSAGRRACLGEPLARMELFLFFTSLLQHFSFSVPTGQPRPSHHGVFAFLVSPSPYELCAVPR
Chain of Voltage-gated inwardly rectifying potassium channel KCNH2 (Homo sapiens) (Q12809 whole entry, looked up): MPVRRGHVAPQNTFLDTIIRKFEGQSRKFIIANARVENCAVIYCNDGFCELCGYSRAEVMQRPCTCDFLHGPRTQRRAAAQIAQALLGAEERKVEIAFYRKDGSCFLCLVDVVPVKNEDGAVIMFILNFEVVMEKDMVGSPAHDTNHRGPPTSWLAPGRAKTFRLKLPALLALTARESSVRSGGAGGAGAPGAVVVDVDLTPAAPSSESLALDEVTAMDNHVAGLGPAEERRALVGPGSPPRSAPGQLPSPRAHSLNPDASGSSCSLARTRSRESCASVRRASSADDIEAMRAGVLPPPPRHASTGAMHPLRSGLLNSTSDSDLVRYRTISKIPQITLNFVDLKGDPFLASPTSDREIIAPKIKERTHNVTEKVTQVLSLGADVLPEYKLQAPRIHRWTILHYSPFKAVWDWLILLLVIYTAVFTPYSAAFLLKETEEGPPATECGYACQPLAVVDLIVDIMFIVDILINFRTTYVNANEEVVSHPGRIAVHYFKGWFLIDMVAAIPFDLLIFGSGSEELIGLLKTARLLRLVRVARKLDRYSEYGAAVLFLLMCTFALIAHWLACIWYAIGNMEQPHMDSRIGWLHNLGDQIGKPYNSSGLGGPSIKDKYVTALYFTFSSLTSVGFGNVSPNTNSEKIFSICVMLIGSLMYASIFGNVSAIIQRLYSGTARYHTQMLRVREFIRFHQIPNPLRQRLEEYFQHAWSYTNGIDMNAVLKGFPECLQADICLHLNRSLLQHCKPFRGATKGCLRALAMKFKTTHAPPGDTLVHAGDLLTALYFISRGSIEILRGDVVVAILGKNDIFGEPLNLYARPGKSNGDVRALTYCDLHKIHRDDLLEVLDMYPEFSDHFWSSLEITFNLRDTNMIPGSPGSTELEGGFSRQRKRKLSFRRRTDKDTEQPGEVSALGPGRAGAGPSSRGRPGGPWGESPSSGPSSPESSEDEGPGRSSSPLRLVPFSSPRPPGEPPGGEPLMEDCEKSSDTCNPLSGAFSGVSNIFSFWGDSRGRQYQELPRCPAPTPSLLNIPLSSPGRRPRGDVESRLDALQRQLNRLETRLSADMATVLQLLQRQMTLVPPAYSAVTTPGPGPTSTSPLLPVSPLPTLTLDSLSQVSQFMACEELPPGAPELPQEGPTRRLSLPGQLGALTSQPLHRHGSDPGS
Chain of Cytochrome P450 2C9 (Homo sapiens) (P11712 whole entry, looked up): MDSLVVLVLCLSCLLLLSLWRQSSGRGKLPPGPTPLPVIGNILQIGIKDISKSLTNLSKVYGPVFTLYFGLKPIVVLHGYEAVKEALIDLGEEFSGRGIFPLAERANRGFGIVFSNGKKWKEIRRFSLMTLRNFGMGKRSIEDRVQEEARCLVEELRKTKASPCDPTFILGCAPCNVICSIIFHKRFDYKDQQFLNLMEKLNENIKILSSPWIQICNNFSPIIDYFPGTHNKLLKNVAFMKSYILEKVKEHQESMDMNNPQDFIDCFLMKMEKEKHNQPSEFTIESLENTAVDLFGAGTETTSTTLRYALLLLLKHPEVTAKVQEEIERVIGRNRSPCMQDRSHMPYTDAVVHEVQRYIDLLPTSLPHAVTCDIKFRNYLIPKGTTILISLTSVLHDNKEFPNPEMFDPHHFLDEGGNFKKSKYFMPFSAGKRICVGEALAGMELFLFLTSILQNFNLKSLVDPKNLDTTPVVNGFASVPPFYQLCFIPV
Chain of Acetylcholinesterase (Homo sapiens) (P22303 whole entry, looked up): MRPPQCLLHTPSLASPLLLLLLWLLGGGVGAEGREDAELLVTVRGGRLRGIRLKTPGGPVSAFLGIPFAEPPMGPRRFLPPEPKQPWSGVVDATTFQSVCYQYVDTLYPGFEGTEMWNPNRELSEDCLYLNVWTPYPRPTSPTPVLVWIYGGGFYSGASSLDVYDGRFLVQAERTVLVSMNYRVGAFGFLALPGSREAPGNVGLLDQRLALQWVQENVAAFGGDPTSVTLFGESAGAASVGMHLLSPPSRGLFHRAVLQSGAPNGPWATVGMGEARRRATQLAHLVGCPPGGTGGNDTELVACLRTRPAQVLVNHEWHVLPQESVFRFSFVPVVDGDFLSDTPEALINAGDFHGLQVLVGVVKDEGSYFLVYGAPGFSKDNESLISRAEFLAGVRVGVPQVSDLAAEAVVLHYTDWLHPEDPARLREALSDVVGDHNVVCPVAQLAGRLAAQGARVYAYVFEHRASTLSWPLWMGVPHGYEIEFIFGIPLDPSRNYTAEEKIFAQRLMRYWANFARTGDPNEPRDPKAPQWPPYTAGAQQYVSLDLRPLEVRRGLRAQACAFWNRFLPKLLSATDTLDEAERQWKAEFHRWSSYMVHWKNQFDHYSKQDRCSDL
Chain of Cytochrome P450 3A4 (Homo sapiens) (P08684 whole entry, looked up): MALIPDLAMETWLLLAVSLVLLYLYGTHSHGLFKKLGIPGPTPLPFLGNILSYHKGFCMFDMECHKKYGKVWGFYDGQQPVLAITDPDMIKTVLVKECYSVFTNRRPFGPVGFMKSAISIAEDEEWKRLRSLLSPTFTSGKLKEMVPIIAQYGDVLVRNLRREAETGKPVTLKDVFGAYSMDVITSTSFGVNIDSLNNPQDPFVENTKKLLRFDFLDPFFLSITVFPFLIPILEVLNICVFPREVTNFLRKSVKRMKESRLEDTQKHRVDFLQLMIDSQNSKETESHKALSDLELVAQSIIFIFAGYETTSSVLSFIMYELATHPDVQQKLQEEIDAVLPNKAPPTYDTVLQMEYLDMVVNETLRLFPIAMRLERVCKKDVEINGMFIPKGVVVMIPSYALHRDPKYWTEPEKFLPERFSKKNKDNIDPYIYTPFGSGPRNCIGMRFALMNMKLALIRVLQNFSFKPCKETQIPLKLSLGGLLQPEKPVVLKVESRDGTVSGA
Chain of Cytochrome P450 1A2 (Homo sapiens) (P05177 whole entry, looked up): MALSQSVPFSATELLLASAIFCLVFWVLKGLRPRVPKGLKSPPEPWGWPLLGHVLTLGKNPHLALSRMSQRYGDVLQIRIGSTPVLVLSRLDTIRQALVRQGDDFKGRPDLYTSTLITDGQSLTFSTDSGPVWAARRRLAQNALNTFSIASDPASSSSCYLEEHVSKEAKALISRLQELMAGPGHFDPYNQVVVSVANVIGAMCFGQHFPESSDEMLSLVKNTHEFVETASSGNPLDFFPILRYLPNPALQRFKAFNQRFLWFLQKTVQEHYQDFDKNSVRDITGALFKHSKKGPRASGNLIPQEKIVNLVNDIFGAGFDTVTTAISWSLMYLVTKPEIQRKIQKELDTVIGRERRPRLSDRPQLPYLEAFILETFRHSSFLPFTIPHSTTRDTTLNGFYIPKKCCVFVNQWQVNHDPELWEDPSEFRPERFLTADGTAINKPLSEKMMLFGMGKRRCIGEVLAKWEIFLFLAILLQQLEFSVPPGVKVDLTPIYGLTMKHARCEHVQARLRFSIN
Chain of Cytochrome P450 2C19 (Homo sapiens) (P33261 whole entry, looked up): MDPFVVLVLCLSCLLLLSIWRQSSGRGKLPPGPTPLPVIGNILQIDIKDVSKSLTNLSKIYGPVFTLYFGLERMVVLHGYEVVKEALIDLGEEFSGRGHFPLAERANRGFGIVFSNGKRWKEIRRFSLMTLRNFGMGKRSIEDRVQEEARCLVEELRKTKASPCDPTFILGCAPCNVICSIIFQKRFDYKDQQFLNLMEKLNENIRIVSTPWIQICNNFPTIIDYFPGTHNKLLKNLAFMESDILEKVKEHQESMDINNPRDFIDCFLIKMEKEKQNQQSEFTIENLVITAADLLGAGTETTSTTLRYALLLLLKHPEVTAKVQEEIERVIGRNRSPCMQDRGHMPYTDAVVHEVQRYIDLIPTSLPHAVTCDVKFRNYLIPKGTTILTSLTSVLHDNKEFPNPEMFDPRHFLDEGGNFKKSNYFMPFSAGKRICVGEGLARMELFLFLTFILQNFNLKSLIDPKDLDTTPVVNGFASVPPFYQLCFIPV
Chain of Nuclear receptor subfamily 1 group I member 2 (Homo sapiens) (O75469 whole entry, looked up): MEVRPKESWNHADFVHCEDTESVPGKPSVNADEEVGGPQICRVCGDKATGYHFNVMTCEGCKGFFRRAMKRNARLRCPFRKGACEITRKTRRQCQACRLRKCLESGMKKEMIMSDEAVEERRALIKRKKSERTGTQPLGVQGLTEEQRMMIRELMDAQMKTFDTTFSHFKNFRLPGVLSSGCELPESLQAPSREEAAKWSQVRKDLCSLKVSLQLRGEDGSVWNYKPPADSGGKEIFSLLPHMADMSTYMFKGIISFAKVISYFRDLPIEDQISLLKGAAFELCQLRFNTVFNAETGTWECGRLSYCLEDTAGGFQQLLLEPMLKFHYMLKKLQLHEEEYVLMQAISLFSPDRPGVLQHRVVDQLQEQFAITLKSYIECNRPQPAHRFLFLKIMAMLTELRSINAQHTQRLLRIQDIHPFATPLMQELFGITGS

On to `O=NN1CCCCCCC1`, for which, in test [1], the call was inactive. Moreover, the Potency result in test [2], in [3], in [4], in [5], in test [6] and in [7] was “inactive” in each case. Besides, the Potency result in test [8], in test [9], in test [10], in test [11], in test [12] and in [13] was “inactive” in each case.

With `CC(=O)C=C(C)C`, the call in test [1] was inactive. Besides, the Potency entry in test [2], in test [3], in [4], in test [5], in test [6] and in test [7] was “inactive” each time. The Potency result in test [8], in test [9], in [10], in test [11], in test [12] and in [13] was “inactive” each time.

For `CCC[CH2][Sn]([Cl])([Cl])[Cl]`, the result in test [1] was inactive. For the same compound, the Potency result in [2], in [3], in test [4], in [5], in test [6] and in test [7] was “inactive” in each case. Further, the Potency result in test [8], in [10], in test [11], in [12] and in test [13] was “inactive” each time. In addition, in [9], the Potency was 40.6 µM (active) and inactive.

Consider `CCCCCCCCCCCC#N`, for which the result in [1] was inactive. The Potency result in [2], in [3], in test [4], in test [5], in [6] and in test [7] was “inactive” each time. The Potency result in test [8], in [10], in test [11], in test [12] and in test [13] was “inactive” throughout. Moreover, in [9], the Potency was 18 µM (active) and inactive.

In the case of `CCCCN(CC)C(=O)SCCC`, in [1], the outcome was inactive. Besides, the Potency entry in test [2], in [3], in test [4], in test [5], in [6] and in [7] was “inactive” throughout. Besides, the Potency entry in test [8], in test [10], in test [11], in test [12] and in test [13] was “inactive” in each case. Further, the Potency in test [9] is 80.5 µM (active) and inactive.

For the compound `CCCCN(CCCC)SN(C)C(=O)Oc1cccc2c1OC(C)(C)C2`, the compound was classed as inactive in [1]. Besides, the Potency entry in test [2] and in [12] was “inactive” throughout. Besides, the Potency is 62.1 µM (active) and inactive in [3]; 809 nM (active) and 159 nM (active) in [4]; 57.3 nM (active) and 894 nM (active) in [5]; 36.2 nM (active) and 564 nM (active) in test [6]; 573 nM (active) and 3.56 µM (active) in [7]; 28.7 µM (active) and 35.6 µM (active) in [8]. The Potency is 36.2 µM (active) and 71 µM (active) in [9]; 40.6 µM (active) and 31.7 µM (active) in [10]; 36.2 µM (active) and 39.9 µM (active) in test [11]; 14.4 µM (active) and 12.6 µM (active) in test [13].

Take `Nc1ccc(Cc2ccc(N)cc2)cc1`: the compound was classed as inactive in test [1]. Moreover, the Potency entry in test [2], in [4], in test [5], in [6], in test [7] and in [8] was “inactive” each time. Moreover, the Potency result in test [12] is “inactive”. Moreover, the Potency in [3] is 60.1 µM (active) and inactive; in [9] it was 35 µM (active) and inactive; in test [10], 31.2 µM (active) and inactive; in test [11] it was 39.3 µM (active) and 35.6 µM (active); in test [13] it was 6.99 µM (active) and 3.99 µM (active).

Consider `CC(C)C#N`, for which the compound was classed as inactive in test [1]. For the same compound, the Potency result in test [2], in test [3], in [4], in test [5], in test [6] and in test [7] was “inactive” each time. In addition, the Potency result in test [8], in test [10], in test [11], in [12] and in test [13] was “inactive” throughout. Further, the Potency in test [9] is 67.3 µM (active) and inactive.

As for `c1ccc(-c2ccccc2)cc1`, the compound was classed as inactive in test [1]. Besides, the Potency result in [2], in test [3], in [4], in test [5], in test [6] and in test [7] was “inactive” throughout. For the same compound, the Potency result in [8], in test [9], in test [10], in test [11], in [12] and in [13] was “inactive” throughout.

`Cc1ccc(N)cc1N`: the call in test [1] was inactive. Besides, the Potency entry in test [2], in test [3], in test [4], in [5], in test [6] and in test [7] was “inactive” each time. Also, the Potency result in test [12] is “inactive”. Moreover, the Potency was 30.9 µM (active) and 31.7 µM (active) in [8]; 34.6 µM (active) and 31.7 µM (active) in test [9]; 34.6 µM (active) and 39.9 µM (active) in test [10]; 30.9 µM (active) and 35.6 µM (active) in test [11]; 30.9 µM (active) in test [13].

In the case of `C1CN2CCN1CC2`, in [1], the compound was called inactive. Besides, the Potency entry in [2], in test [3], in [4], in test [5], in test [6] and in [7] was “inactive” throughout. Moreover, the Potency entry in [8], in test [9], in [10], in [11], in test [12] and in test [13] was “inactive” in each case.

Values taken from PubChem BioAssay (Tox21).
